Data from PubChem BioAssay (NCI).
About 79,000 compounds went through this panel and 15% of them were active in at least one assay; those are over-represented in the sample as a whole. Active and inactive are the calls of the source. Rule as the data show it: active = growth inhibition above about 70%; inactive = the rest.

Legend:
[1] = NCI Yeast Anticancer Drug Screen. Data for the rad50 strain (AID 155);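 also: 0% = growth of vehicle-only cultures of the same strain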; conditions: S. cerevisiae rad50 strain growth inhibition, hits give high values
In short: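 Compounds were tested on a yeast strain with an engineered DNA damage repair alteration; the reported value is growth inhibition normalised to vehicle treatment.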

[2] = NCI Yeast Anticancer Drug Screen. Data for the mec2-1 strain (AID 157); conditions: S. cerevisiae mec2-1 strain, hits give high values
In short: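 mec2-1 yeast strain, carrying an alteration in DNA damage repair or cell cycle control, was exposed to compounds; growth inhibition was measured relative to vehicle-treated controls.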

[3] = NCI Yeast Anticancer Drug Screen. Data for the sgs1 mgt1 strain (AID 161);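 also: 0% = growth of cultures given vehicle only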; conditions: S. cerevisiae sgs1 mgt1 strain, hits give high values
In short: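 Yeast cells carrying a defined DNA-repair defect were exposed to test compounds. Growth inhibition was measured relative to vehicle-treated controls.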

[4] = NCI Yeast Anticancer Drug Screen. Data for the cln2 rad14 strain (AID 165);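 also: 0% = growth equal to vehicle treated cultures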; conditions: S. cerevisiae cln2 rad14 strain, hits give high values
In short: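 Yeast carrying cln2 and rad14 alterations (cell cycle control and DNA damage repair) were exposed to compounds. Growth inhibition was measured against vehicle-treated controls.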

[5] = NCI Yeast Anticancer Drug Screen. Data for the bub3 strain (AID 167); conditions: S. cerevisiae bub3 mutant strain, hits give high values
In short: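 Growth of a checkpoint-deficient yeast mutant is measured after compound exposure. Values represent inhibition relative to vehicle.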

[6] = NCI Yeast Anticancer Drug Screen. Data for the mlh1 rad18 strain (AID 175); conditions: S. cerevisiae mlh1 rad18 strain growth inhibition, hits give high values
In short: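 Growth inhibition of the yeast strain was measured after compound exposure and expressed relative to vehicle-treated controls. The strain carries defined defects in DNA damage repair.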

[7] = at 5.0 µM (retest, dose inferred, filed as 0.5)
[8] = at 50.0 µM (retest, dose inferred, filed as 5.0)

SMILES | growth inhibition [1, 7] | growth inhibition [1, 8] | growth inhibition ([1]; at 50.0 µM) | growth inhibition [2, 7] | growth inhibition [2, 8] | growth inhibition ([2]; at 50.0 µM) | growth inhibition [3, 7] | growth inhibition [3, 8] | growth inhibition ([3]; at 50.0 µM) | growth inhibition [4, 7] | growth inhibition [4, 8] | growth inhibition ([4]; at 50.0 µM) | growth inhibition [5, 7] | growth inhibition [5, 8] | growth inhibition ([5]; at 50.0 µM) | growth inhibition [6, 7] | growth inhibition [6, 8] | growth inhibition ([6]; at 50.0 µM)
Cc1ccc([P+](CCN2C(=O)c3ccccc3C2=O)(c2ccc(C)cc2)c2ccc(C)cc2)cc1 | 77% (active) | 98% (active) | 89.8% (active) | 72% (active) | 99% (active) | 90.3% (active) | 89% (active) | 99% (active) | 90.5% (active) | 71% (active) | 99% (active) | 87.9% (active) | 86% (active) | 99% (active) | 90.5% (active) | 64% (inactive) | 98% (active) | 87.7% (active)
CC1C2CC(C(S(=O)(=O)N3CCOCC3)/C2=N\O)C1(C)C (configuration not stated) | -4% (inactive) | -14% (inactive) | 88.2% (active) | -12% (inactive) | -31% (inactive) | 92.2% (active) | -4% (inactive) | -4% (inactive) | 86.5% (active) | -20% (inactive) | 20% (inactive) | 89.2% (active) | 0% (inactive) | -19% (inactive) | 89.9% (active) | 16% (inactive) | -18% (inactive) | 83.2% (active)
c1ccc(-c2c3ccccc3cc3ccc4ccccc4c23)nc1 | 8% (inactive) | 48% (inactive) | 78.7% (active) | -6% (inactive) | 40% (inactive) | 52.9% (inactive) | 0% (inactive) | -42% (inactive) | 62.3% (inactive) | 10% (inactive) | 45% (inactive) | 49.5% (inactive) | 3% (inactive) | 71% (active) | 71% (active) | -8% (inactive) | 43% (inactive) | 81.2% (active)
Cc1cc(=O)n(-c2cc3cccccc-3n2)[nH]1 | -9% (inactive) | 96% (active) | 96.8% (active) | 2% (inactive) | 97% (active) | 71.6% (active) | 2% (inactive) | 98% (active) | 97.8% (active) | -11% (inactive) | 98% (active) | 70.3% (active) | -1% (inactive) | 95% (active) | 86.2% (active) | -1% (inactive) | 98% (active) | 96.2% (active)
